In PMC4336329 (PLoS ONE, 2015):
The whole screen tested about 310,000 compounds, of which about 14,000 (4.5%) showed an effect of 50% or more. Effects have a minus sign here. Many of the other results were omitted from the sample, so strong results are more common in it than they were.

These compounds were tested against human ether-à-go-go-related gene (hERG) potassium channel (human, UniProt Q12809) (assay: primary screen, population patch clamp on CHO cells stably expressing hERG; higher = less effect of the substance).
Chain of human ether-à-go-go-related gene (hERG) potassium channel (Q12809 whole entry, looked up): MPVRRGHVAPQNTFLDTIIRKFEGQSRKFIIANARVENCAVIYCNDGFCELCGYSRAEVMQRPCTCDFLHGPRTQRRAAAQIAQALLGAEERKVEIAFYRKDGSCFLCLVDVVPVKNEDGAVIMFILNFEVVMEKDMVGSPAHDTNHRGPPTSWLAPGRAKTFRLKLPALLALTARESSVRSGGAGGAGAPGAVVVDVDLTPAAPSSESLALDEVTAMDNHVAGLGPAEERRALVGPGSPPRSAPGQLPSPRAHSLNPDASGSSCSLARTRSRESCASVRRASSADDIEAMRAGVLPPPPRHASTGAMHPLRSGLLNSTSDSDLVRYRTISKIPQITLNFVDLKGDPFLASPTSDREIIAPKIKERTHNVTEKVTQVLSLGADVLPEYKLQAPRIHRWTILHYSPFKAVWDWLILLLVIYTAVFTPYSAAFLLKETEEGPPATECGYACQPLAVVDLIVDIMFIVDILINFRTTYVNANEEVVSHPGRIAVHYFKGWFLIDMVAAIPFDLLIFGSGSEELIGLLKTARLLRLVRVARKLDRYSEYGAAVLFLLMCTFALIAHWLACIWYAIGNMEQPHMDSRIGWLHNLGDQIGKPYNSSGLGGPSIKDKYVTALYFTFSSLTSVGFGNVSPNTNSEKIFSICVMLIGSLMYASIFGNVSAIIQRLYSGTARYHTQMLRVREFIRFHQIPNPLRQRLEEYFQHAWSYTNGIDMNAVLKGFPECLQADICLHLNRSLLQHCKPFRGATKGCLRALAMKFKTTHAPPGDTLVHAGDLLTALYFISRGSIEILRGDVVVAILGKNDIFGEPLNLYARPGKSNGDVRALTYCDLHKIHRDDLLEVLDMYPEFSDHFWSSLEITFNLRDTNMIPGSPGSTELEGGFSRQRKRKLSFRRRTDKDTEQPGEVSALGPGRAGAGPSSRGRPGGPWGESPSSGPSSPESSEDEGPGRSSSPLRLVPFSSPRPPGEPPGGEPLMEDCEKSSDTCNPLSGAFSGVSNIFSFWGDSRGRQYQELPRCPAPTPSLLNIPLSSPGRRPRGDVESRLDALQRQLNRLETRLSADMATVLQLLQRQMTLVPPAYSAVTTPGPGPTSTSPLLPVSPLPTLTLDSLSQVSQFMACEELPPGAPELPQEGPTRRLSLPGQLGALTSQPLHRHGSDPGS
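Also: peak tail current of the secondary pulse compared with the same well before compound.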

Question: For CC(C)CN1C(=O)C(=O)N(CC(=O)c2ccc[nH]2)C1=O, which “hERG current change (%, negative = inhibition) at 10uM” value is on record?
Answer: 1.48%

Question: Which “hERG current change (%, negative = inhibition) at 10uM” value does the source give for CSCC(=O)N1CCC(n2nccc2NC(=O)CCCc2ccccc2)CC1 here?
Answer: -17.6%

Question: CCN(CC)S(=O)(=O)c1cc(C(=O)Nc2cccnc2)ccc1Cl was tested. Which “hERG current change (%, negative = inhibition) at 10uM” value did it give?
Answer: -67.9%

Question: For CSc1ccc(CN(C)CC(=O)NCCc2ccccc2)cc1, which “hERG current change (%, negative = inhibition) at 10uM” value is on record?
Answer: -35.5%

Question: For Nc1ccc2c(c1)C(=O)Cc1ccccc1S2, which “hERG current change (%, negative = inhibition) at 10uM” value is on record?
Answer: 9.05%

Question: CC(=NCCN1CCN(C(C)=C2C(=O)c3ccccc3C2=O)CC1)C1=C(O)CC(C)(C)CC1=O was tested. Which “hERG current change (%, negative = inhibition) at 10uM” value did it give?
Answer: -50.5%

Question: CC(=NCC1CCCO1)c1c(O)n(-c2ccc(C)cc2)c(=O)[nH]c1=O (centres unmarked) was tested. Which “hERG current change (%, negative = inhibition) at 10uM” value did it give?
Answer: -8.18%

Question: How did the “hERG current change (%, negative = inhibition) at 10uM” value turn out when CC1Cc2ccccc2N1c1ncnc2c1nnn2Cc1ccccc1 (centres unmarked) was run?
Answer: -0.652%

Question: Cc1ccccc1N/N=C/c1sc(=O)n(Cc2cccc(C(=O)O)c2)c1Cl was tested. Which “hERG current change (%, negative = inhibition) at 10uM” value did it give?
Answer: 38.9%

Question: For CCC(C)CCN1C(Nc2ccccc2)=NC[C@@H]1CC(C)C (some centres unmarked), which “hERG current change (%, negative = inhibition) at 10uM” value is on record?
Answer: -41.1%

Question: Which “hERG current change (%, negative = inhibition) at 10uM” value does the source give for CCOc1ccc(/C=N/Nc2nc(N3CCCC3)nc(N3CCCC3)n2)cc1OC here?
Answer: -12%

Question: O=C(c1ccco1)N1CCN(Cc2cc(=O)c(OCc3c(F)cccc3Cl)co2)CC1 was tested. Which “hERG current change (%, negative = inhibition) at 10uM” value did it give?
Answer: -58%

Question: Which “hERG current change (%, negative = inhibition) at 10uM” value does the source give for Cc1cc(Cl)ccc1NC(=O)CN1C(=O)NC2(CCCc3ccccc32)C1=O (centres unmarked) here?
Answer: -1.38%

Question: For O=C(Nc1ccc([N+](=O)[O-])cc1)C1(c2ccccc2)CCOCC1, which “hERG current change (%, negative = inhibition) at 10uM” value is on record?
Answer: -69.1%

Question: For COc1cc2c(cc1NC(=O)c1cccnc1)CCCC2, which “hERG current change (%, negative = inhibition) at 10uM” value is on record?
Answer: 14.2%

Question: Cc1ccccc1-c1noc(CNC(=O)COc2ccccc2)n1 was tested. Which “hERG current change (%, negative = inhibition) at 10uM” value did it give?
Answer: -10.4%

Question: For CCOc1ccc2nc(NCCNC(=O)c3cc(OC)c(OC)c(OC)c3)c(C#N)cc2c1, which “hERG current change (%, negative = inhibition) at 10uM” value is on record?
Answer: 5.24%

Question: Which “hERG current change (%, negative = inhibition) at 10uM” value does the source give for O=C(NCc1c(Cl)cccc1Cl)c1ccc2nnsc2c1 here?
Answer: 8.96%

Question: CC1CCCC(C)N1CCCNC(=O)c1ccc2c(c1)NC(=O)c1ccccc1S2 (centres unmarked) was tested. Which “hERG current change (%, negative = inhibition) at 10uM” value did it give?
Answer: 4.54%

Question: For CCOC(=O)c1cc(NCc2cccs2)ccc1N1CCOCC1, which “hERG current change (%, negative = inhibition) at 10uM” value is on record?
Answer: -3.79%

Question: COC(=O)c1sc(S(=O)(=O)NCCC(=O)O)c(C(=O)OC)c1C was tested. Which “hERG current change (%, negative = inhibition) at 10uM” value did it give?
Answer: 5.17%

Question: How did the “hERG current change (%, negative = inhibition) at 10uM” value turn out when COc1ccc(C)cc1Nc1n[n+](-c2ccccc2)c(-c2ccc(C(=O)O)cc2)s1.[Cl-] was run?
Answer: 18%

Question: For CCNC(=O)N1CCCC(C(=O)c2ccc3cc(OC)ccc3c2)C1 (centres unmarked), which “hERG current change (%, negative = inhibition) at 10uM” value is on record?
Answer: -22.5%
